The list is not random: actives were taken first. Their share in the collection is about 7.4%.
ELG1 genotoxic: genotoxicity induction in ELG1-luciferase HEK293T cells | AID 504466 | HEK293T ELG1-luciferase reporter, luminescence, 16 h | Potency, µM (series often up to 46 µM), for inactives: at the highest dose activity change, positive = activation, actives largely listed as activators | actives 1.3% (n = 330,000); also: % of control where 0% means no effect; nearly all actives have a fitted effect of over 60% in size
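Step 1: seed 2,000 HEK293T ELG1-luciferase cells per well. Step 2: add compound or DMSO, incubate 16 hr at 37 °C. Step 3: ONE-Glo, 30 min at room temperature, read luminescence.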
SMN2 splice enh: increases expression of the SMN2 splice variant | HEK293 SMN2-luciferase splicing reporter, luminescence, 30-36 h | Potency, µM (series often up to 46.1 µM), without a hit: at the top dose activity change, positive = activation, actives largely listed as activators | actives 2.8% (n = 210,000) | AID 1458; also: % of control where 0% means no effect; nearly all actives have a fitted effect of over 55% in size
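HEK293 cells carry an SMN2 […]–luciferase reporter in which exon 7 inclusion puts luciferase in frame. Cells were plated 10-12 h before compound addition, then incubated 30-36 h at 37C. ONE-Glo luminescence was read; sodium butyrate at 4.5 mM final served as control.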
NPC1 promoter act: NPC1 promoter activation; Huh7 NPC1 promoter luciferase reporter, 24 h; Potency, µM (titrated, usually from 9.22 µM), without a hit: at the highest dose activation, hits mostly activators; actives 2.4% (n = 320,000); also: % of control where 0% means no effect; nearly all actives have a fitted effect of over 60% in size
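Luminescence from an NPC1 promoter-driven luciferase reporter in stably transfected Huh7 cells was measured after 24 h compound treatment at 37 °C, followed by 10 min ambient incubation with luciferase detection reagent.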
FLuc modulator: inhibits or activates purified firefly luciferase, miR-21 counter-screen. P08659. purified FLuc, Km substrates, luminescence inhibition. Potency, µM (top dose mostly 57.5 µM), for the others: top-dose activity change, negative = inhibition, most hits filed as inhibitors. actives 6.9% (n = 360,000). AID 588342;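 also: plate controls were vehicle for no effect and reference inhibitor for full effect; nearly all actives have a fitted effect of over 55% in size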
Target sequence (P08659 whole entry, looked up): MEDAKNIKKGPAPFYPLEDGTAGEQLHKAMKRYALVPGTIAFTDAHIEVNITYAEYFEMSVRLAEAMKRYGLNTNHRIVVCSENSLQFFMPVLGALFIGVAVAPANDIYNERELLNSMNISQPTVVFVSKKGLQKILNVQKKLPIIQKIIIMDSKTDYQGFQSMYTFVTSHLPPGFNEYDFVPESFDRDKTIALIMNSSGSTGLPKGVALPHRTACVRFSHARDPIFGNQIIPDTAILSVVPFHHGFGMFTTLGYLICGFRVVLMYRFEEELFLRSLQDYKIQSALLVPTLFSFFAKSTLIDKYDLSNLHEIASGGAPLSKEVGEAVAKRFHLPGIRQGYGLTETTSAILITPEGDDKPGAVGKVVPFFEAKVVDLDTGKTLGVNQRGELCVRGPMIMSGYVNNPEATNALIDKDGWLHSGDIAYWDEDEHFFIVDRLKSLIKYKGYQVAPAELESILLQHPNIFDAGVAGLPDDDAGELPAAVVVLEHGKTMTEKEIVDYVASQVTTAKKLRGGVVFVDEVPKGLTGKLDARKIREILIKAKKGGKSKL
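Purified P. pyralis luciferase, 10 nM final, with Km-level 10 uM D-luciferin and 10 uM ATP in 50 mM Tris acetate pH 7.5, 10 mM Mg acetate, 0.01% Tween-20, 0.05% BSA; 6-point qHTS titration about 60 µM downward; luminescence read.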
Rab9 prom act: Rab9 promoter activation | Huh7 Rab9 promoter-luciferase reporter, luminescence, 24 h | Potency, µM (series often up to 9.22 µM), for the others: top-dose activation, negative = inhibition, actives largely listed as activators | actives 2.8% (n = 320,000) | AID 485297; also: % of control where 0% means no effect; nearly all actives have a fitted effect of over 60% in size
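Huh7 reporter line, Rab9 promoter upstream of luciferase. Compound exposure 24 h at 37 °C in reduced-serum medium with 10% FBS. Read-out: luminescence.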
The depositor's hits bear a star; ? = inconclusive; . = no result shown; [ ] = dose if it differs, or a comment. Calls follow the shape of the dose curve; as a rule, active = well fitted curve in the direction sought with a large enough effect; inconclusive = small, poorly fitted or top-dose-only effect, or another doubt; inactive = no such curve, though single readings can be large; an effect the other way counts as inactive or inconclusive. Potency is read from the fitted curve at half-maximal effect.

SMILES	ELG1 genotoxic	SMN2 splice enh	NPC1 promoter act	FLuc modulator	Rab9 prom act
Cc1cccc(-c2nc(Nc3ccc(N4CCOCC4)cc3)c3ccccc3n2)c1	-6%	1%	1%	?	-2%
CCOc1ccc2oc(=O)cc(CN3CCN(c4cc(C)ccc4C)CC3)c2c1	.	-1%	.	-6%	.
CCN(CC)CCCNC(=O)c1c(C)oc2ncnc(N3CCOCC3)c12	.	.	.	0%	.
Cc1ccc(Cn2cnc3nc4c(cc3c2=O)CC(C)CC4)cc1 (stereo not given)	.	.	.	12µM*	.
O=C(CSC(=S)N1CCSCC1)c1ccc(Cl)cc1	?	16µM*	3.2µM*	3µM*	1.6µM*
Cc1ccnc(NC(=O)CNC(=O)c2sc3ccccc3c2Cl)c1	10µM*	.	28%	12µM*	28%
O=C(NC(=S)Nc1ccc(N2CCOCC2)cc1)c1cccs1	9%	.	?	24µM*	0.79µM*
COc1ccc(-c2nc(NC3=NCCCCC3)sc2C)cc1	-3%	-10%	2%	?	-4%
Cc1cnc(NC(=O)c2ccco2)s1	?	?	?	21µM*	?
COc1ccc(Cl)cc1NC(=O)c1ccc(CN2C(=O)CCn3nc(C)cc32)cc1	.	.	.	2%	.
NNc1nc(-c2ccccc2)nc2sc3c(c12)CCCC3	1.3µM*	-47%	3.5µM*	0.54µM*	2.2µM*
COCc1cc(=O)n2[nH]c(-c3ccc(C)cc3)cc2n1	15µM*	50%	24%	12µM*	30%
CCCCN(CC)C(=O)Nc1ccc2c(c1)N(C)C(=O)c1ccccc1S2	.	.	.	-1%	.
CCOc1ccc(-c2cc(C(=O)Oc3ccc(C#N)cc3)no2)cc1	.	.	.	-1%	.
O=C(O)CCSc1ncnc2nc[nH]c12	.	-11%[9.22 µM]	.	.	.
CCC(=O)Oc1ccc(NC(=O)c2ccco2)cc1	9%	9%	2%	12µM*	5%
Cc1cccc(C)c1NC(=O)CN1C(=O)c2cccc3cccc1c23	.	.	.	3%	.
O=C(NCc1ccc(F)cc1)c1nc(-c2cccs2)no1	3%	9%	0%	-6%	-2%
COCCn1c(C)cc(C(=O)CSc2ccc3ccccc3n2)c1C	4%	11µM*	?	12µM*	?
COc1cccc2cc(C(=O)Oc3ccccc3)c(=O)oc12	2%	.	-3%	12µM*	-2%
COC(=O)[C@H]1C[C@@H]2CC[C@@H](O)C[C@@H]2N1Cc1c(F)cccc1Cl	.	4%	.	.	.
COc1ccc(Nc2nnc(SCC(=O)Nc3ccc4[nH]c(=O)[nH]c4c3)s2)cc1	6%	.	3%	2.4µM*	11%
Cc1nc2oc3ccc(Cl)cc3c(=O)c2cc1C(=O)O	16%	.	?	24µM*	?
CCN(CC)S(=O)(=O)c1ccc2nc(NC(=O)c3cccnc3)sc2c1	.	.	.	19µM*	.
CCC(=O)n1nc(-c2ccc(Cl)cc2)nc1SC	?	13µM*	28%	?	?
SMILES	ELG1 genotoxic	SMN2 splice enh	NPC1 promoter act	FLuc modulator	Rab9 prom act
COc1ccc(Cc2nc3c4cnn(-c5ccccc5Br)c4ncn3n2)cc1	.	6%	.	-4%	.
CCn1c(O)c(N=NC(=O)c2cccs2)c2ccccc21	-9%	1%	?	17µM*	2%
Cc1ccc(N=C2NC(=O)/C(=C\c3cccs3)S2)cc1C	14%	3.5µM*	13%	?	23%
O=C1/C(=C/N(C(=O)c2ccco2)c2ccc(Cl)cc2)Sc2ccccc21	?	14µM*	?	0.13µM*	?
Clc1ccccc1/C=C/c1ccnc2ccccc12	4%	.	14%	19µM*	17%
C/C(=N\NC(=O)c1ccccc1NC(=O)c1ccc(Cl)cc1)c1ccncc1	-23%	-60%	?	0.027µM*	?
Cn1nnc(NC(=O)c2cccc(F)c2)n1	5%	-9%	-3%	1%	-1%
